Only some compounds are listed: those with a hit (about 0.87% of all), similar ones and a draw of the others.
APE1 inh – inhibitors of human APE1 endonuclease; P27695; recombinant APE1, TAMRA/BHQ-2 abasic DNA cleavage fluorescence; Potency, µM (highest dose often 65.8 µM), for the others: top-dose activity change, negative = inhibition, actives largely listed as inhibitors; 350,000 tested, 0.35% active;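 further: plate controls were vehicle for no effect and reference inhibitor for full effect; nearly all actives have a fitted effect of over 55% in size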
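Substrate: short duplex with […] THF abasic site, 5'-TAMRA and 3'-BHQ-2, 50 nM final. APE1 at 0.75 nM, preincubated 15 min RT with compound. Fluorescence increase from first to third read measured activity.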
RECQ1 helicase – RECQ1 (human) helicase inhibition; Potency, µM (series often up to 57.3 µM), inactives show at the top dose activity, negative = inhibition, usual class: inhibitors; P46063; 240,000 tested, 0.54% active; RECQ1 DNA unwinding, red fluorescence kinetic read;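 further: plate controls were vehicle for no effect and no enzyme for full effect; nearly all actives have a fitted effect of over 30% in size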
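RECQ1T1 50 nM; forked duplex (20 bp + 30-nt ss tails) 200 nM, ATP 2 mM final; pH 8.0, 2 mM MgCl2, 2.5 ug/ml poly(dI-dC); 15 min compound preincubation; discontinuous kinetic read over 2 h at RT.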
GCN5L2 inh – inhibitors of human GCN5L2 histone acetyltransferase; Potency, µM (top dose mostly 58.9 µM), for inactives: top-dose activity change, negative = inhibition, usual class: inhibitors; AID 504327; GCN5L2 HAT assay, ThioGlo1 CoA-SH fluorescence; Q92830; 390,000 tested, 0.21% active
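Compounds, pin-transferred from DMSO stocks, meet 20nM GCN5L2 for 15 min before the reaction begins with H3(1-25) peptide (75uM) and acetyl-CoA (70uM). Thiol-reactive ThioGlo1 reports CoA release over 20 min at room temperature.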
TDP1 inh – blocks human tyrosyl-DNA phosphodiesterase 1 | 350,000 tested, 0.28% active | recombinant TDP1, AlphaScreen DNA substrate cleavage | Potency, µM (titrated, usually from 130 µM), without a hit: top-dose activity change, negative = inhibition, actives largely listed as inhibitors | Q9NUW8; further: nearly all actives have a fitted effect of over 40% in size
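Steps: enzyme plus compound, 15 min RT; add biotin/phosphotyrosine-FITC oligonucleotide (15 nM final), react 5 min; add donor/acceptor beads (10 ug/ml final), 10 min; read AlphaScreen. Tdp1 at 1 nM final.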
BLM inh – Bloom syndrome helicase (human) inhibition; P54132; recombinant BLM DNA unwinding, fluorescence dequenching; Potency, µM (highest dose often 56.1 µM), for inactives: top-dose activity change, negative = inhibition, usual class: inhibitors; 350,000 tested, 0.2% active;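 further: plate controls were vehicle for no effect and no enzyme for full effect; nearly all actives have a fitted effect of over 35% in size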
An asterisk follows results filed as active; i = inactive; u = inconclusive; x = no result given; [ ] = remark or other dose. The call rests on the fitted dose curve; in most records, active means well fitted curve in the direction sought with a large enough effect; inconclusive means small, poorly fitted or top-dose-only effect, or another doubt; inactive means no such curve, though single readings can be large; an effect the other way counts as inactive or inconclusive. Unless noted, on the % scale 0 is the no-effect control and ±100 the full control effect; potency means the concentration at half of the fitted maximal effect.

SMILES	APE1 inh	RECQ1 helicase	GCN5L2 inh	TDP1 inh	BLM inh
O=S(=O)(c1ccc2ccccc2c1)N1CCN(S(=O)(=O)c2c(F)cccc2F)CC1	12.1%	x	-1.7%	-0.1%	x
Cc1cccc(C(=O)NC2CCN(C#N)CC2)c1	x	x	x	-0.6%	x
CCc1ccccc1N1CSC2=C(C#N)C(c3cc(OC)c(OC)cc3OC)CC(=O)N2C1 (configuration not stated)	-0.6%	2.1%	u	-2.4%	-18.5%
C/C=C/C=C/C=O	-1.7%	3.5%	x	-2.5%	x
Cn1c2ccccc2c(=O)n2c(=O)c3ccccc3cc12	u	0.1%	1.0%	-1.0%	25.1µM*
CCn1c(SCC(=O)N2c3ccccc3Sc3ccccc32)nnc1-c1ccco1	-2.2%	-4.0%	-5.8%	8.7%	0.4%
O=C(N/N=C/c1cn(-c2cccs2)nc1-c1ccccc1)c1ccccc1Br	-8.5%	-8.9%	-15.0%	3.2%	-7.4%
COc1cc2c(cc1O)CCN[C@@]21CS[C@H]2c3c(OC(C)=O)c(C)c4c(c3C(COC1=O)N1C2C2c3c(cc(C)c(OC)c3O)CC([C@@H]1O)N2C)OCO4 (some centres not stated)	x	x	-20.4%	x	10µM*
CCc1ccc(NC(=O)CS(=O)CC(=O)Nc2ccc(N3CCOCC3)cc2)cc1 (configuration not stated)	u	x	-28.8%	50.1µM*	-11.4%
O=C(CNC(=O)c1cccc2ccccc12)OC(C(=O)Nc1cc(C(F)(F)F)ccc1Cl)c1ccccc1 (configuration not stated)	x	x	x	-2.6%	x
O=C(Nc1nnc(COc2ccc(Cl)cc2)s1)c1ccco1	-2.5%	7.5%	32.7%	79.4µM*	-8.2%
Cc1cc(-c2n[nH]c(=S)n2/N=C/c2ccc(Cl)c([N+](=O)[O-])c2)n[nH]1	19.5%	-5.2%	-6.0%	10.8%	2.1%
O=C(NCc1ccc(F)cc1)n1c(-c2ccccc2)c(P(=S)(c2ccccc2)c2ccccc2)c2ccccc21	x	x	x	-2.3%	x
COc1ccccc1C(=O)NNC(=O)C1CC=CCC1 (configuration not stated)	4.5%	x	u	35.5µM*	-0.4%
O=C(N/N=C/c1c(Cl)cccc1Cl)c1ccc(-n2cnnn2)cc1	18.3%	x	-4.9%	56.2µM*	x
N=c1c(C(=O)NCc2ccc3c(c2)OCO3)cc2c(=O)n3ccccc3nc2n1Cc1cccnc1	-2.4%	-20.2%	-1.9%	4.3%	1.0%
COc1cccc(CNc2ccc3c(c2)nc(C)n3C)c1OC	22.0%	x	-0.3%	4.1%	-1.0%
N#Cc1nc(NC2CCCC2)c2ncn(-c3cc(F)cc(F)c3)c2n1	x	x	x	-2.8%	x
O=c1[nH]c2ccc(S(=O)(=O)N3CCN(S(=O)(=O)c4c(F)cccc4F)CC3)cc2[nH]c1=O	x	x	x	44.7µM*	x
NC(=O)c1ccc(NC(=O)COC(=O)c2cc3c(s2)CCC3)cc1	2.99µM*	x	-14.7%	7.08µM*	x
CN(C)[C@@H]1C(=O)C(C(=O)NCN2CCCC2)=C(O)[C@@]2(O)C(=O)C3=C(O)c4c(O)cccc4[C@@](C)(O)C3C[C@@H]12 (some centres not stated)	7.94µM*	x	x	x	x
O=S(=O)(c1cccc(-c2n[nH]c(=S)n2-c2ccccc2)c1)N1CCCC1	-8.2%	x	x	x	x
Nc1ccc2oc(=O)ccc2c1I	3.0%	-13.2%	0.0%	3.0%	1.6%
COc1cc(O)c(C(C)=O)c(CC(=O)O)c1	8.91µM*	u	-11.4%	x	3.0%
COC(=O)c1ccc(COc2ccc(/C=N/Nc3cccc(C(=O)O)c3)cc2)cc1	u	i	-19.0%	39.8µM*	0.0%
Cc1cc(=O)n2cccc(O)c2n1	18.4%	i	-6.2%	2.4%	-0.6%
Nc1c(C(=O)Nc2ccc(Br)cc2)sc2nc(-c3ccncc3)ccc12	x	x	-8.2%	22.4µM*	-3.7%
NC(=S)NN=Cc1ccc(-c2ccc(S(=O)(=O)Nc3ncccn3)cc2)o1	-28.2%	x	u	10µM*	x
